Active and inactive are the calls of the source. The calls were made as follows: active = hit-call score of the fitted dose curve at least 0.9, where 1 is the maximum; inactive = score below 0.9.
Experiments:
[1] = ATG_E_Box_CIS: Attagene CIS-FACTORIAL HepG2 Assay for human Enhancer Box (E-box) (AID 2282936); details: HepG2 E-box cis-reporter transcription, actives raise or lower the signal
In short: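 E-box-driven reporter transcripts measured in transiently transfected HepG2 after 24 h exposure: RNA reverse-transcribed, PCR-amplified, fluorescently labelled, digested and resolved by capillary electrophoresis. Gain or loss relative to DMSO.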

[2] = ATG_M_61_CIS: Attagene CIS-FACTORIAL HepG2 Assay for M61 Transcription Factor (Internal Marker) (AID 2282937); details: HepG2 Attagene CIS-FACTORIAL M61 internal marker reporter; actives raise or lower the signal
In short: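 Cells were transfected with reporter units under cis-regulatory promoters, treated with chemicals for 24 h, then lysed for RNA. Reporter transcripts were quantified by RT-PCR and capillary electrophoresis, and activity was fitted bidirectionally against DMSO.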

[3] = ATG_EGR_CIS: Attagene CIS-FACTORIAL HepG2 Assay for human Early Growth Response 1 (EGR1) (AID 2282938); details: HepG2 Attagene CIS-FACTORIAL EGR reporter mRNA; actives raise or lower the signal
In short: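 Endogenous TF activity in HepG2 liver cells was gauged through cis-promoter reporter constructs transiently transfected. After 24 h dosing, reporter mRNA was quantified by RT-PCR and capillary electrophoresis, and curves fitted in both directions versus DMSO.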

[4] = ATG_M_19_CIS: Attagene CIS-FACTORIAL HepG2 Assay for M19 Transcription Factor (Internal Marker) (AID 2282939); details: HepG2 Attagene CIS-FACTORIAL M19 internal marker reporter; actives raise or lower the signal
In short: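 Transfect HepG2 with MRTU reporter library → dose chemical, 24 h → isolate total RNA, reverse-transcribe with oligo(dT) → PCR, 6-FAM label, HpaI cut (2 h, 37 C) → capillary electrophoresis. Bidirectional fit vs DMSO.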

[5] = biological target: Hepatocyte nuclear factor 3-beta (Homo sapiens) (UniProt Q9Y261); assay: ATG_FoxA2_CIS: Attagene CIS-FACTORIAL HepG2 Assay for human Forkhead box A2 (FOXA2) (AID 2282942); details: HepG2 cis-reporter transcription factor activity, 24 h; actives raise or lower the signal
In short: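 Endogenous transcription factor activity was read in HepG2 cells carrying transiently transfected cis-promoter reporter units. After 24 h dosing, reporter mRNA was quantified by RT-PCR and capillary electrophoresis, and values fitted bidirectionally versus DMSO.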

[6] = ATG_FoxO_CIS: Attagene CIS-FACTORIAL HepG2 Assay for human Forkhead box O (FoxO) (AID 2282943); details: HepG2 Attagene cis-reporter, FoxO element, mRNA; actives raise or lower the signal
In short: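 HepG2, transient MRTU transfection (cis element, endogenous TFs). Dose 24 h. TriZol RNA → oligo(dT) RT → PCR → 6-FAM primer extension → HpaI cut → CE. Gain/loss vs DMSO.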

[7] = ATG_GATA_CIS: Attagene CIS-FACTORIAL HepG2 Assay for human GATA Binding Protein (AID 2282944); details: HepG2 GATA cis-element reporter, Attagene multiplex mRNA; actives raise or lower the signal
In short: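 Transient MRTU transfection, HepG2, 24 h compound exposure. Total RNA → oligo(dT) RT → PCR → 6-FAM primer extension → HpaI cut → CE. Bidirectional fit vs DMSO.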

[8] = ATG_GLI_CIS: Attagene CIS-FACTORIAL HepG2 Assay for human Zinc Finger Protein GLI1 (AID 2282945); details: HepG2, Attagene cis-factorial reporter mRNA, GLI element; actives raise or lower the signal
In short: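 Bidirectional curve fits relative to DMSO, using reporter mRNA levels from RT-PCR plus capillary electrophoresis. Cells were HepG2 transiently carrying cis-regulated reporter constructs, harvested 24 h after dosing.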

[9] = ATG_ISRE_CIS: Attagene CIS-FACTORIAL HepG2 Assay for human Interferon Regulatory Factor 1 (IRF1) binding to an Interferon-Stimulated Response Element (ISRE) (AID 2282948); details: HepG2 ISRE cis-reporter (Attagene), mRNA transcription readout; actives raise or lower the signal
In short: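 Uses HepG2 liver cells transfected with cis-regulated reporters and measures mRNA 24 h post-dosing through RT-PCR, primer-extension labelling and capillary electrophoresis, with DMSO as negative control.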

[10] = ATG_M_32_CIS: Attagene CIS-FACTORIAL HepG2 Assay for M32 Transcription Factor (Internal Marker) (AID 2282949); details: HepG2 Attagene cis-factorial M32 reporter, mRNA; actives raise or lower the signal;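 also: background control marker of the multiplexed CIS panel rather than a real target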
In short: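 HepG2 human liver cells transiently transfected with cis-promoter-driven multiple reporter transcription units, dosed 24 h. Reporter mRNA quantified by RT-PCR, FAM-labelled primer extension, HpaI digest and capillary electrophoresis; bidirectional fit versus DMSO baseline.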

[11] = ATG_M_06_CIS: Attagene CIS-FACTORIAL HepG2 Assay for M06 Transcription Factor (Internal Marker) (AID 2282950); details: HepG2 Attagene CIS-FACTORIAL M06 internal marker reporter; actives raise or lower the signal
In short: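 Read-out is fluorescence of labelled reporter cDNA fragments resolved by capillary electrophoresis after RT-PCR. Cells: HepG2 carrying transfected cis-promoter reporter units, treated 24 h. Gain or loss of signal fitted relative to DMSO.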

[12] = biological target: Hypoxia-inducible factor 1-alpha (Homo sapiens) (UniProt Q16665); assay: ATG_HIF1a_CIS: Attagene CIS-FACTORIAL HepG2 Assay for human Hypoxia Inducible Factor 1 (HIF1A) (AID 2282951); details: HepG2 Attagene cis-factorial HIF1a reporter transcription; actives raise or lower the signal
In short: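 Measures endogenous transcription-factor activity through cis-regulated reporter mRNA in HepG2. Cells dosed 24 h; transcripts quantified by RT-PCR with 6-FAM-labelled products separated by capillary electrophoresis; DMSO serves as negative control.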

[13] = biological target: Hepatocyte nuclear factor 6 (Homo sapiens) (UniProt Q9UBC0); assay: ATG_HNF6_CIS: Attagene CIS-FACTORIAL HepG2 Assay for human Hepatocyte Nuclear Factor 6 (HNF6) (AID 2282952); details: HepG2 Attagene cis-factorial HNF6 reporter transcription; actives raise or lower the signal
In short: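 First, HepG2 cells were transfected with the multiplexed cis reporter library and dosed with chemical for 24 h. Next, RNA was reverse-transcribed, PCR-amplified and fluorescently labelled. Finally, HpaI-digested fragments were read by capillary electrophoresis.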

[14] = ATG_MRE_CIS: Attagene CIS-FACTORIAL HepG2 Assay for human Metal Responsive Element (MRE) (AID 2282954); details: HepG2 MRE cis-reporter transcription, Attagene multiplex; actives raise or lower the signal
In short: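 Endogenous MRE-dependent transcription read as reporter mRNA in transiently transfected human HepG2 cells at 24 h. RNA reverse-transcribed, PCR-amplified, labelled and resolved by capillary electrophoresis; gain or loss relative to DMSO.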

[15] = ATG_PBREM_CIS: Attagene CIS-FACTORIAL HepG2 Assay for human Phenobarbital-responsive Enhancer Module (PBREM) (AID 2282955); details: HepG2 PBREM cis-reporter, Attagene multiplexed transcription; actives raise or lower the signal
In short: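 Fluorescence of labelled reporter cDNA fragments, resolved by capillary electrophoresis, gives mRNA induction in transfected HepG2 cells treated for 24 h; DMSO serves as negative control and baseline.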

[16] = ATG_ERE_CIS: Attagene CIS-FACTORIAL HepG2 Assay for Estrogen Response Element (ERE) (AID 2282940); details: HepG2 ERE cis-reporter, Attagene RNA transcript; actives raise or lower the signal
In short: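 Transient MRTU transfection of human HepG2; cis-element promoters; 24 h dosing; total RNA → RT (oligo dT) → PCR → 6-FAM primer extension → HpaI digest → CE fluorescence. Bidirectional fit, DMSO baseline.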

[17] = ATG_Ets_CIS: Attagene CIS-FACTORIAL HepG2 Assay for human Erythroblast Transformation Specific (ETS) (AID 2282941); details: HepG2 ETS cis-reporter transcription, actives raise or lower the signal
In short: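 Bidirectional fit versus DMSO of reporter mRNA signal, detected by RT-PCR and capillary electrophoresis in HepG2 cells transiently transfected with cis-element reporters and dosed 24 h.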

[18] = ATG_GRE_CIS: Attagene CIS-FACTORIAL HepG2 Assay for human Glucocorticoid Response Elements (GRE) (AID 2282947); details: HepG2 GRE cis-reporter, Attagene multiplex mRNA; actives raise or lower the signal
In short: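 Reporter transcripts read by RT-PCR with capillary electrophoresis fluorescence after a 24 h chemical exposure of HepG2 cells transiently transfected with multiple cis-element reporter units. Gain or loss fitted against DMSO.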

[19] = biological target: Bile acid receptor (Homo sapiens) (UniProt Q96RI1); assay: ATG_IR1_CIS: Attagene CIS-FACTORIAL HepG2 Assay for human Nuclear Receptor Subfamily 1 Group H Member 4 (NR1H4), IR1 submotif (AID 2282946); details: IR1 reporter transcription, actives raise or lower the signal
In short: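 HepG2 cells transiently transfected with multiplexed cis-element reporter units read endogenous transcription factor activity. After 24 h compound exposure, reporter mRNA was quantified by RT-PCR, fluorescent labelling, HpaI digestion and capillary electrophoresis; bidirectional fitting versus DMSO baseline.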

[20] = biological target: Heat shock factor protein 1 (Homo sapiens) (UniProt Q00613); assay: ATG_HSE_CIS: Attagene CIS-FACTORIAL HepG2 Assay for human Heat Shock Transcription Factor 1 (HSE) (AID 2282953); details: HepG2 HSE cis-reporter, Attagene RNA transcription; actives raise or lower the signal
In short: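 HepG2, transient MRTU transfection, cis-promoter reporters (endogenous TF activity). 24 h compound. RNA → oligo(dT) RT → PCR → 6-FAM primer extension → HpaI cut → CE. Bidirectional fit vs DMSO.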

Measured: AC50

Hepatocyte nuclear factor 6 (Homo sapiens), sequence (Q9UBC0 whole entry, looked up, the tested form may be a part): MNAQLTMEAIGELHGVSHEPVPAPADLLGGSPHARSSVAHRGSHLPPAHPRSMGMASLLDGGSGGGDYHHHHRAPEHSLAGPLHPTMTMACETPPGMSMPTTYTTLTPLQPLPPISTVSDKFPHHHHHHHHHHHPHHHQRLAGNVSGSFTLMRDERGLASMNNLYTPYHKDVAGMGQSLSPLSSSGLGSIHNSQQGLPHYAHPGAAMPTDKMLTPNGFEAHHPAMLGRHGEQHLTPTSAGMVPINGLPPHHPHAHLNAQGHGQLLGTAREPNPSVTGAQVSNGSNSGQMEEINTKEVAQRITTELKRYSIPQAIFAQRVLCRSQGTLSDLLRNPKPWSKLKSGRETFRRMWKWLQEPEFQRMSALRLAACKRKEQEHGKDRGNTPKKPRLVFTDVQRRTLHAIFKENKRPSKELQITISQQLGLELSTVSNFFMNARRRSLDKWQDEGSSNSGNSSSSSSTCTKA
Hypoxia-inducible factor 1-alpha (Homo sapiens), sequence (Q16665 whole entry, looked up): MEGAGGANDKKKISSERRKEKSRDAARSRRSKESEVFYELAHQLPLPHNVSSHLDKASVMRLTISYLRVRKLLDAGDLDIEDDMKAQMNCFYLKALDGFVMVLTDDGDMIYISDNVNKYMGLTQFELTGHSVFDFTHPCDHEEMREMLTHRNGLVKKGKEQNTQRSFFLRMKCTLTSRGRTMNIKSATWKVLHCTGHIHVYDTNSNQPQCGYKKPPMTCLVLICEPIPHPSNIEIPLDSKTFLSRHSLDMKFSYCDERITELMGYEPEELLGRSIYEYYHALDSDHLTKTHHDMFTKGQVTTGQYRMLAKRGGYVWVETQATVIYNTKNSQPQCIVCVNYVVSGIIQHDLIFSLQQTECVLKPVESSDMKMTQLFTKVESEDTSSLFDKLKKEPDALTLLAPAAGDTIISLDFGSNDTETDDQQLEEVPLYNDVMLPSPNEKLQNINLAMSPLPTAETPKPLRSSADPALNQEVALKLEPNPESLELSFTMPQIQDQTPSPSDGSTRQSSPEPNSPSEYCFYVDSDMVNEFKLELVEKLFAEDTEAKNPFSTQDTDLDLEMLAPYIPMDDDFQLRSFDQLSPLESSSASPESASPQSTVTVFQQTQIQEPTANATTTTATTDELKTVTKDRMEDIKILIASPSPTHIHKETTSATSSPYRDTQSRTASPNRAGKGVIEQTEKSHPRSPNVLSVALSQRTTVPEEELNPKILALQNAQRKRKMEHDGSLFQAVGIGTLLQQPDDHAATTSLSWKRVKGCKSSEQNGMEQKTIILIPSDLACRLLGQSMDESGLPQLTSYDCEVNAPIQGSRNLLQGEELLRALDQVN
Hepatocyte nuclear factor 3-beta (Homo sapiens), sequence (Q9Y261 whole entry, looked up): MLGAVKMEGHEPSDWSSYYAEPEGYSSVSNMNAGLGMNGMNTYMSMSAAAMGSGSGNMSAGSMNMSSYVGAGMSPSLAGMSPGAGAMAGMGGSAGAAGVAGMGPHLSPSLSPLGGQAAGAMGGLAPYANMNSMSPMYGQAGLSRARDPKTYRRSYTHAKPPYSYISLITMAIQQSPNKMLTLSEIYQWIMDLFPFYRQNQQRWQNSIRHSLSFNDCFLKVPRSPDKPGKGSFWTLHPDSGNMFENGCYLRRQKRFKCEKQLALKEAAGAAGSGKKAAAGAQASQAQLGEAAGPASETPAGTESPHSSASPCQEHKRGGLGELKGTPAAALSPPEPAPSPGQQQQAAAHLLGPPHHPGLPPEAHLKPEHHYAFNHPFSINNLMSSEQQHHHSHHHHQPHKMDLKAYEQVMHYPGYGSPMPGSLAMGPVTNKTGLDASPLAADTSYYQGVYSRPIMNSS
Bile acid receptor (Homo sapiens), sequence (Q96RI1 whole entry, looked up): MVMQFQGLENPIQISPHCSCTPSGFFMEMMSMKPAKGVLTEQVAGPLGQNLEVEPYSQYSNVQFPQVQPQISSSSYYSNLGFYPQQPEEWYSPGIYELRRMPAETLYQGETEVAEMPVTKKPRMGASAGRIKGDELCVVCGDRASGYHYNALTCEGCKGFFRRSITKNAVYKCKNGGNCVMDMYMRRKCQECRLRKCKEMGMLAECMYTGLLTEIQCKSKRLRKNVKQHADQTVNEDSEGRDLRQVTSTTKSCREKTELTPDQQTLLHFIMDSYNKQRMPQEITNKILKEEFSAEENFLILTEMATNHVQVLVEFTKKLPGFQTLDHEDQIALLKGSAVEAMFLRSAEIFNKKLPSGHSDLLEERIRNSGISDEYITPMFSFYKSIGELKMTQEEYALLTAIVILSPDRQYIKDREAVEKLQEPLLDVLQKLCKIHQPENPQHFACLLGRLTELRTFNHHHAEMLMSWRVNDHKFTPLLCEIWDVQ
Heat shock factor protein 1 (Homo sapiens), sequence (Q00613 whole entry, looked up): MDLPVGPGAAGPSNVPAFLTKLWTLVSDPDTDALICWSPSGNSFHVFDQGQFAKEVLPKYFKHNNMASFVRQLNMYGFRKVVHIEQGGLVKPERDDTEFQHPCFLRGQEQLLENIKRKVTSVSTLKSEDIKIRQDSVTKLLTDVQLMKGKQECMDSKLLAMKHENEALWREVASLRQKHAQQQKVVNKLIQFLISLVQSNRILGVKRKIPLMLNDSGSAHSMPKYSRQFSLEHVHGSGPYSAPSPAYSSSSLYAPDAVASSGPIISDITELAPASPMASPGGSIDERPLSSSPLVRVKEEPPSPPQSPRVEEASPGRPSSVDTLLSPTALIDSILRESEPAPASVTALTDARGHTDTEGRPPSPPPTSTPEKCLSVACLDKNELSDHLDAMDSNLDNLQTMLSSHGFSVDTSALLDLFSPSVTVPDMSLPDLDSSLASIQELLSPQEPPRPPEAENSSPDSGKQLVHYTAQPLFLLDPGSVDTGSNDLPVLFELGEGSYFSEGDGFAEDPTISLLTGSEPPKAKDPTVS

C[N+]1(C)CCCCC1
not listed: [16] | [17] | [18] | [19] | [20]
inactive: all other assays above

CC[C@H](C)[C@H]1O[C@]2(C=C[C@@H]1C)C[C@@H]1C[C@@H](C/C=C(\C)[C@@H](O[C@H]3C[C@H](OC)[C@@H](O[C@H]4C[C@H](OC)[C@@H](NC)[C@H](C)O4)[C@H](C)O3)[C@@H](C)/C=C/C=C3\CO[C@@H]4[C@H](O)C(C)=C[C@@H](C(=O)O1)[C@]34O)O2
not listed: [10] | [17] | [18] | [19] | [20]
inactive: all other assays above

CSc1nc(NC(C)C)nc(NC(C)C)n1
not listed: [2] | [6] | [10] | [18] | [19] | [20]
inactive: all other assays above

COc1cc(OC)nc(Sc2cccc(Cl)c2C(=O)O)n1
not listed: [10] | [16] | [17] | [19] | [20]
inactive: all other assays above

CCOP(=O)(NC(C)C)Oc1ccc(SC)c(C)c1 (stereo not drawn)
active: [15] 16.2 µM
not listed: [16] | [20]
inactive: all other assays above

CCCSP(=O)(OCC)SCCC
not listed: [6] | [10] | [16] | [17]
inactive: all other assays above

CCc1cnc(C2=NC(C)(C(C)C)C(=O)N2)c(C(=O)O)c1 (stereo not drawn)
not listed: [10] | [16] | [17] | [19] | [20]
inactive: all other assays above

From PubChem BioAssay (EPA / NIEHS)
